CtBP-E1A blk: inhibitors of CtBP/E1A interaction. activity change, % (concentration not given with the values). AID 651724. AlphaScreen GST-E1A/His-CtBP binding, 1536-well; hits give low values. 340,000 compounds, 0.49% hits; in the data active = activity change below about -65%; inconclusive = mostly about -30% to -63%
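GST-E1A and His-tagged CtBP (125 nM each as 5X stock) were preincubated with pin-transferred compound for 2 h at 37 °C in the dark, then glutathione donor and nickel acceptor beads were added for 1 h before AlphaScreen reading.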
Six1-Eya2 inh: blocks human Six1 binding to Eya2 | Q15475+O00167 | AlphaScreen GST-Six1/His-Eya2 binding, biochemical; hits give low values | activity change, % (concentration not given with the values) | 360,000 compounds, 0.56% hits; in the data active = activity change below about -65%; inconclusive = mostly about -30% to -63%
Target sequence (O00167 whole entry, looked up): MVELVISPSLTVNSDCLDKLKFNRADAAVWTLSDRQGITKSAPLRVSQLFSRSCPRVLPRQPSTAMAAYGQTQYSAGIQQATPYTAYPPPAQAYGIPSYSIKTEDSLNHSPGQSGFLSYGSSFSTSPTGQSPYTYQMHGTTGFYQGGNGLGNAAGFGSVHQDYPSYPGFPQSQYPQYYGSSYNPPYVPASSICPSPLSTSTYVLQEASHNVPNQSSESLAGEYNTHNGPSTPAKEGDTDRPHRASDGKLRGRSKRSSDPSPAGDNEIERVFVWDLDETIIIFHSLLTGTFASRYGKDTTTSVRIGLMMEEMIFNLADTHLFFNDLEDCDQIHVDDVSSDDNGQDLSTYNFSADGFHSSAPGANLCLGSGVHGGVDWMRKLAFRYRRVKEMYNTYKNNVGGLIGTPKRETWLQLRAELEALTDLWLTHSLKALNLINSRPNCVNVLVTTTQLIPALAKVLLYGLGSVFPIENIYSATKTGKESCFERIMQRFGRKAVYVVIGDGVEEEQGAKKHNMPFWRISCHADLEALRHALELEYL
Target sequence (Q15475 whole entry, looked up): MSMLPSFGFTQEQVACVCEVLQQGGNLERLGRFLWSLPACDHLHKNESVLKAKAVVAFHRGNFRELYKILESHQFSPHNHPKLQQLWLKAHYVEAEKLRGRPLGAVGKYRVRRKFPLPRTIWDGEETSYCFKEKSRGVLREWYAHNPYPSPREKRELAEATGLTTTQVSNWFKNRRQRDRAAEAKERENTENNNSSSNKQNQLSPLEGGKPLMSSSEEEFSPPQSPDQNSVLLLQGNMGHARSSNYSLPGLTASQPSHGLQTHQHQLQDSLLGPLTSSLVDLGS
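AlphaScreen luminescence read after one hour at 37 °C in darkness. Pin-transferred compounds met GST-Six1 and His-Eya2 protein (5X stock 250 nM/500 nM) plus glutathione donor and Ni-chelate acceptor beads (5X, 50 ug/mL).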
uPA surface inh: cell surface uPA generation inhibition | cell surface uPA generation assay, qHTS | Potency, µM (titrated, usually from 38.3 µM), for inactives: top-dose activity change, negative = inhibition, most hits filed as inhibitors | 330,000 compounds, 0.31% hits | AID 540303; active = well fitted inhibition curve with a large enough effect; inconclusive = small, poorly fitted or top-dose-only effect; inactive = no such curve, though single readings can be large or run the other way; tested in mouse RAW 264.7 cells; note: potency is the fitted concentration of half-maximal effect; nearly all actives have a fitted effect of over 55% in size
USP2a inh: inhibitors of human ubiquitin-specific protease USP2a | Potency, µM (doses to about 38.3 µM), for the others: top-dose activity change, negative = inhibition, hits mostly inhibitors | O75604 | 330,000 compounds, 0.01% hits | USP2 core, Ub-CHOP2 coupled fluorogenic reporter, 485/531;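 note: potency is the fitted concentration of half-maximal effect; plate controls were DMSO wells for no effect and full inhibition by NEM control for full effect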
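Deubiquitinase activity read as fluorescence (485/531 nm) after Ub-CHOP2 cleavage activates the enterokinase reporter on its substrate; USP2 core 10nM, Ub-CHOP2 and substrate 25nM each, 30min compound preincubation then 60min RT; data normalized to NEM, curves fitted.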
L3MBTL1 block: L3MBTL1 (human) inhibition | Potency, µM (top dose mostly 57.1 µM), inactives show at the highest dose activity, negative = inhibition, actives largely listed as inhibitors | AlphaScreen L3MBTL1–H3K9me1 peptide binding | Q9Y468 | 230,000 compounds, 0.66% hits; note: potency is the fitted concentration of half-maximal effect; nearly all actives have a fitted effect of over 60% in size
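L3MBTL1 50 nM + b-AHA-H3(1-15)K9me1 75 nM, 30 min RT; compound added, 30 min RT; streptavidin donor/Ni-chelate acceptor beads 10 ug/mL each final, 30 min RT dark; AlphaScreen read.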
Eya2 phos inh: blocks the phosphatase activity of human Eya2 | Potency, µM (top dose mostly 76.9 µM), inactives show at the highest dose activity, negative = inhibition, hits mostly inhibitors | recombinant Eya2, OMFP fluorescence dephosphorylation (OMFP is methylfluorescein phosphate) | O00167 | AID 488837 | 330,000 compounds, 0.006% hits; note: potency is the fitted concentration of half-maximal effect
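Eya2 protein (added as 0.2 uM solution) was preincubated with compound for 10 min at ambient temperature in 50 mM HEPES pH 7.5, 50 mM NaCl, 5 uM MgCl2, 0.05% BSA, 1 mM DTT. OMFP (added at 50 uM) then reacted 10 min; fluorescence read at 485/525 nm.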
Starred values were filed as active, the others as inactive; u = inconclusive; x = no result given. In the library only some 1.2% were active in any assay of this set; here they are far more common. Unless noted, calls come from the whole dose curve; as a rule, active = well fitted curve in the direction sought with a large enough effect; inconclusive = small, poorly fitted or top-dose-only effect, or another doubt; inactive = no such curve, though single readings can be large; an effect the other way counts as inactive or inconclusive. Unless noted, % is set by controls: 0 for no effect and ±100 for the full control effect.

SMILES | CtBP-E1A blk | Six1-Eya2 inh | uPA surface inh | USP2a inh | L3MBTL1 block | Eya2 phos inh
O=C(COc1ccc(F)cc1)Nc1nc(-c2ccccn2)cs1 | u | -84.2* | 9.2% | -1.0% | -8.4% | -7.8%
O=C(CSc1cccc2cccnc12)OCC(=O)c1ccccc1 | -93.3* | -87.7* | 3.2% | 2.6% | 0.5% | -11.7%
COc1cc(/C=C(\C#N)C(=O)Nc2ccc3c(c2)OCCO3)ccc1O | 0.6 | -4.3 | 10µM* | 8.3% | x | -10.6%
COc1cc(/C=C2\CC/C(=C\c3cc(OC)c(O)c(OC)c3)C2=O)cc(OC)c1O | -4.7 | -7.6 | -8.6% | 2.1% | 28.2µM* | -2.9%
O=[N+]([O-])c1ccc(Sc2cccc[n+]2[O-])c2nonc12 | -68.2* | -68.2* | u | 8.3% | u | -1.5%
Cc1ccc(CN=c2c([N+](=O)[O-])nn(-c3ccc(Cl)cc3)n2O)cc1 | 2.0 | -6.9 | -23.4% | 0.3% | -18.0% | u
Cc1ccccc1N=Nc1c(O)[nH]c2ccccc12 | 1.9 | 5.2 | -0.9% | x | x | x
O=c1[nH]cnc2c1sc1nc3c(c(-c4ccc(Cl)cc4)c12)CCC3 | -71.1* | u | 0.3% | 4.2% | x | 3.8%
O=c1oc2c(O)c(O)cc3c(=O)oc4c(O)c(O)cc1c4c23 | -12.5 | -74.5* | -17.1% | 1.12µM* | u | 0.1%
Fc1ccccc1/C=C/c1ccc2ccccc2n1 | 7.6 | 33.3 | 11.2µM* | -0.5% | 62.6% | -10.2%
OCC1OC(c2ccc(OCc3ccccc3)cc2OCc2ccccc2)C(O)C1O (centres undefined) | 3.8 | -18.0 | x | x | x | x
CCCOc1cccc(C(=O)Nc2ccc3c(c2)OCCO3)c1 | x | -1.5 | 10µM* | 3.7% | -3.8% | -1.6%
C=CCn1c(CNc2ccc(C)cc2)nnc1SCC(=O)N/N=C/c1ccc(O)cc1O | -81.6* | -86.1* | 6.1% | -2.3% | -6.9% | -4.5%
CC(=O)N1CCc2c(sc(NC(=O)c3ccc4c(c3)OCCO4)c2C#N)C1 | 4.1 | 3.4 | 7.94µM* | 0.6% | 7.5% | -22.2%
CCC(C(=O)O)N1C(=O)C2CCCCC2C1=O (centres undefined) | -4.9 | 3.3 | 5.6% | 3.0% | x | -7.7%
C=CCn1c(COc2ccccc2)nnc1SCC(=O)N/N=C/c1ccc(C)cc1 | -1.5 | -6.6 | -1.5% | 1.4% | -10.1% | 1.0%
O=C(NCC(=O)N(c1cccnc1)C(C(=O)NC1CCCC1)c1cccs1)c1cccs1 (centres undefined) | x | 6.2 | -3.5% | -1.6% | -1.1% | -11.3%
Oc1c(Cl)cc(Cl)c(Cl)c1CN1CCOCC1 | -16.6 | -9.4 | 2.9% | x | x | x
CS(=O)c1ccccc1-c1nc(-c2ccc([N+](=O)[O-])cc2)no1 (centres undefined) | -8.5 | -23.9 | -0.2% | x | x | x
c1ccc(CSc2ccc(-c3ccccn3)nn2)nc1 | -94.2* | -92.9* | -1.3% | -0.3% | x | 1.4%
CC1CC1C(=O)Nc1nc(-c2ccccn2)cs1 (centres undefined) | -70.2* | -81.7* | -9.4% | 1.1% | x | 0.8%
O=C(Nc1nc(-c2ccccn2)cs1)c1ccc2c(c1)OCCO2 | u | -81.8* | 2.51µM* | -2.1% | -26.3% | -8.6%
O=c1oc2ccccc2c(O)c1Cc1cc(Cl)c2cccnc2c1O | u | -9.2 | -2.5% | -4.9% | 55.6% | 2.3%
O=C(N/N=C/c1ccc([N+](=O)[O-])o1)c1cc2ccccc2o1 | x | -12.6 | 2.51µM* | -1.6% | x | 1.0%
COc1ccc(OC)c(-c2cnc(OC(C)(C)C)nc2OC(C)(C)C)c1 | x | 2.7 | 2.24µM* | 0.1% | -16.1% | -19.9%
O=[N+]([O-])c1cc(CN2CCOCC2)c2cccnc2c1O | -4.4 | -87.6* | 6.6% | -4.5% | 1.26µM* | 8.4%
COc1cccc(NC(=O)c2nc(SC)ncc2Cl)c1 | 4.8 | -2.2 | -2.9% | -2.2% | x | -14.2%
Cc1ccc(C)c(S(=O)(=O)N2CCN(C(=O)c3ccccn3)CC2)c1 | 5.8 | -5.0 | 0.6% | -0.2% | 0.0% | 12.4%

Screens as filed in PubChem BioAssay.
